Measurements as given in PubChem BioAssay (Tox21).
Inconclusive results are not listed. Entries that show only a call come without a potency. The source made the active and inactive calls. The call rests on the fitted dose curve; in most records, active means well fitted cell-killing curve with a large enough effect in the repeat runs; inconclusive means weak or mixed curves, or effect the other way; inactive means flat fitted curve, though single readings scatter.

Experiments:
[1] = cAMP Responsive Elements (CRE) small molecule antagonists, cell-based qHTS assay: qHTS cell viability counter screen (AID 2060913); details: CRE-bla HEK293T viability, CellTiter-Glo luminescence, 5 h; series mostly up to 92.4 µM; further: nearly all actives have a fitted effect of over 40% in size
Summary of the method: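 Cytotoxicity counter screen multiplexed with the CRE-bla antagonist read: HEK293T cells in DMEM with dialyzed FBS and 25 mM HEPES were treated 3 hrs under 0.25 uM final NKH477, then viability measured by CellTiter-Glo luminescence.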

[2] = cAMP Responsive Elements (CRE) small molecule agonists, cell-based qHTS assay: qHTS cell viability counter screen (AID 2060914); details: CRE-bla HEK293T viability, CellTiter-Glo luminescence, 5 h; series mostly up to 92.4 µM;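 further: viability read after 3 h of compound exposure; nearly all actives have a fitted effect of over 50% in size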
Summary of the method: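 CRE-bla HEK 293T cells, plated 18 h at 37 °C, were exposed to compounds for 3 h at 37 °C/5% CO2. Viability was then measured in the same wells by CellTiter-Glo luminescence after 30 min at room temperature.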

Structure (SMILES) | Potency [1] | Potency [2]
CC(C)C(=O)OCCc1ccccc1 | inactive | inactive
Cc1cc(Nc2ccc(O)cc2)ccc1N | inactive | inactive
CCOc1ccc(N)c([N+](=O)[O-])c1 | inactive | inactive
COCCC(=O)OC | inactive | inactive
CCOC(=O)[C@@H](C)Oc1ccc(Oc2nc3ccc(Cl)cc3o2)cc1 | inactive | inactive
C=CCc1ccc(O)c(OC)c1 | inactive | inactive
COc1ccc2cc(CCC(C)=O)ccc2c1 | inactive | inactive
O=C(O)CCCCC1CCSS1 (configuration not stated) | inactive | inactive
Nc1cccc(N)c1 | inactive | inactive
CC(C)c1cccc(C(C)C)c1N | inactive | inactive
CC[C@@]1(O)C(=O)OCc2c1cc1n(c2=O)Cc2c-1nc1ccccc1c2/C=N/OC(C)(C)C | inactive | inactive
CCC(C(=O)NC(=O)NC(C)=O)c1ccccc1 (configuration not stated) | inactive | inactive
CC1CN(c2ccccc2)NC1=O (configuration not stated) | inactive | inactive
CNCCCC1c2ccccc2C=Cc2ccccc21 | inactive | inactive
C1CCCNCC1 | inactive | inactive
Cc1cccc(N(C)C(=S)Oc2ccc3c(c2)CCC3)c1 | inactive | inactive
CCCCC1C(=O)N(c2ccccc2)N(c2ccccc2)C1=O | inactive | inactive
O=C(O)c1cc(=O)[nH]c(=O)[nH]1 | inactive | inactive
NC(=O)c1ncn([C@@H]2O[C@H](CO)[C@@H](O)[C@H]2O)c1N | inactive | inactive
Cc1cccc(C)c1NC(=O)CN1CCCCCC1 | inactive | inactive
CCC1COC(=O)O1 (configuration not stated) | inactive | inactive
